Assay outcomes from PubChem.
Most compounds without a hit are left out; they make up all but 3% or so of the library.
p53null 39C tox: qHTS Screen for Compounds that Selectively Target Cancer Cells with p53 Mutations: Cytotoxicity of p53 Null Cells at the Nonpermissive Temperature | H1299 p53-null (neo) cells, 39C, ATPlite viability, 24 h | 0.97% of 55,000 active | Potency, µM (series often up to 46.1 µM), for inactives: at the top dose activity, negative = cell killing, usual class: cytotoxic | AID 904, 2007;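 note: potency is the fitted concentration of half-maximal effect; 0% = DMSO only and -100% = full killing by 100 µM tamoxifen; nearly all actives have a fitted effect of over 50% in size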
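Cells seeded at 600/well, 37C overnight. Compound added (up to 46 uM), plates shifted to 39C for 24 hr. ATPlite added, luminescence read after 20 min at room temperature.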
SKOV3 invasion: Primary qHTS assay for Inhibitors of ovarian cancer metastasis using an organotypic tumor microenvironment (TME) model. Potency, µM (doses to about 45.8 µM), for the others: at the top dose activity change, negative = inhibition, most hits filed as inhibitors. 0.1% of 46,000 active. SKOV3ip1-GFP adhesion/invasion on 3D omental model, fluorescence;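 note: potency is the fitted concentration of half-maximal effect; plate controls were DMSO wells for no effect and tomatine positive control wells for full effect; nearly all actives have a fitted effect of over 65% in size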
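qHTS, 4-pt dose (0.36-46 umol/L); SKOV3ip1-GFP, 1,200 cells/well, no FBS; primary omental fibroblast/mesothelial co-culture 48 h pre-grown; 2 h RT + 16 h 37 C; PBS wash, 4% PFA; GFP count 488/509 nm.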
p53null 32C tox: qHTS Screen for Compounds that Selectively Target Cancer Cells with p53 Mutations: Cytotoxicity of p53 Null Cells at the Permissive Temperature | 0.62% of 55,000 active | Potency, µM (top dose mostly 46.1 µM), without a hit: top-dose activity change, negative = cytotoxicity, most hits filed as cytotoxic | AID 903, 2007 | H1299-neo p53 null cells, ATP luminescence, 24 h, 32C;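 note: potency is the fitted concentration of half-maximal effect; 0% = DMSO only and -100% = full killing by 100 µM tamoxifen; nearly all actives have a fitted effect of over 55% in size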
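ATP-content luminescence in p53-null H1299-neo cells after 24 h compound exposure (up to 46 uM) at 32C permissive temperature; 0% and 100% killing set by DMSO and 100 uM tamoxifen; Hill-equation AC50.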
mTORC1 inh: Acumen qHTS Assay for Inhibitors of the mTORC1 Signaling Pathway in MEF (Tsc2-/-, p53-/-) Cells: Sytravon; Tsc2-/- p53-/- MEF, phospho-rpS6 immunofluorescence/PI, 24 h; Potency, µM (titrated, usually from 38.3 µM), for inactives: at the top dose activity change, negative = inhibition, actives largely listed as inhibitors; 0.78% of 44,000 active; AID 493208, 2011;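 note: potency is the fitted concentration of half-maximal effect; plate controls were DMSO for no effect and rapamycin for full effect; nearly all actives have a fitted effect of over 50% in size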
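Readout is phospho-S6 Alexa 488 signal normalized to PI per well, reported as % active cells with thresholds set from rapamycin (7.5 nM) and DMSO controls. Cells: Tsc2-/-, p53-/- MEFs, 24 hrs compound at 37 C; PI cell number serves as viability.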
S16 F2sN tox: Cell viability qHTS assay in S16 Pmp22-F2sN cells; S16 Pmp22-F2sN Schwann cells viability, CellTiter-Glo, 24 h; Potency, µM (highest dose often 57.5 µM), for inactives: top-dose activity change, negative = cytotoxicity, hits mostly cytotoxic; 0.48% of 43,000 active; AID 1508642, 2021; note: potency is the fitted concentration of half-maximal effect; % is set by controls: 0 for no effect and ±100 for the full control effect; nearly all actives have a fitted effect of over 65% in size
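Rat S16 Schwann reporter line, 24 h treatment with library compounds delivered at 23 nL per well. Cell viability by CellTiter-Glo luminescence.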
PMP22 txn: Cell-based coincidence reporter assay to measure PMP22 gene transcription in S16 Pmp22-F2sN cells - Primary screen; S16 Pmp22-F2sN Schwann cells (luciferase reporters placed in the Pmp22 gene), FLuc/NLuc coincidence luminescence, 24 h; Potency, µM (doses to about 57.5 µM), without a hit: at the highest dose activity change, negative = inhibition, hits mostly inhibitors; 2% of 43,000 active; AID 1508649, 2021; active = clear falling dose curves in both reporters; inconclusive = both reporters move, but less clearly or upward; inactive = either reporter flat; the % is the NLuc reporter signal; note: potency is the fitted concentration of half-maximal effect; % is set by controls: 0 for no effect and ±100 for the full control effect
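Transcriptional readout in edited S16(c9) cells: two luciferases reported from the Pmp22 locus, measured in turn after 24 h compound incubation.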
NLuc sat counter: Biochemical NLuc saturation counterscreen for small molecule modulators of PMP22 gene expression - Nano-Glo assay. Potency, µM (series often up to 57.5 µM), inactives show top-dose activity change, negative = inhibition, actives largely listed as inhibitors. Secreted NLuc enzyme (filtered S16 cell medium), Nano-Glo luminescence. 4% of 690 active. shares compounds with PMP22 txn; note: potency is the fitted concentration of half-maximal effect; % is set by controls: 0 for no effect and ±100 for the full control effect
NLuc Km counter: Biochemical coelenterazine-based NLuc counterscreen for small molecule modulators of PMP22 gene expression - Km assay; shares compounds with PMP22 txn; secreted NLuc enzyme, coelenterazine luminescence, Km conditions; Potency, µM (top dose mostly 57.5 µM), for inactives: top-dose activity change, negative = inhibition, actives largely listed as inhibitors; 5% of 690 active; AID 1508639, 2021; note: potency is the fitted concentration of half-maximal effect; % is set by controls: 0 for no effect and ±100 for the full control effect
FLuc counter: Biochemical FLuc counterscreen for small molecule modulators of PMP22 gene expression; shares compounds with PMP22 txn; purified P. pyralis FLuc, luminescence, 10 min; Potency, µM (top dose mostly 57.5 µM), for inactives: top-dose activity, negative = inhibition, usual class: inhibitors; 690 tested, under 10 active; AID 1508640, 2021; note: % of control where 0% means no effect
Target sequence (P08659 whole entry, looked up): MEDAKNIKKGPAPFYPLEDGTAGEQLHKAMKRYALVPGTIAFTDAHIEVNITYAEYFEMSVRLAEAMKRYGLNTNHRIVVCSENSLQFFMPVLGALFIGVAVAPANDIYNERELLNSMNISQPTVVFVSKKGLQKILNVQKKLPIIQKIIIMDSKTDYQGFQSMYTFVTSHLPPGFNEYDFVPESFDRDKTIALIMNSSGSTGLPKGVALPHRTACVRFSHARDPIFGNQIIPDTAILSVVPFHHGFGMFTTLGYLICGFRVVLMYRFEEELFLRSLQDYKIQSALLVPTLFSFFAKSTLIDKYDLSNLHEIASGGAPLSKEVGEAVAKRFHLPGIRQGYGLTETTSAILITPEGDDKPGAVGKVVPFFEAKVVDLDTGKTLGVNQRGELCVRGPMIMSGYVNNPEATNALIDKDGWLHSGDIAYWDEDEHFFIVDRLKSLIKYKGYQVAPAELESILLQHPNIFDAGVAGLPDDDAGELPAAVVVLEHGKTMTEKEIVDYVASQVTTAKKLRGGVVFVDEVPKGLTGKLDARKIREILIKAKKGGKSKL
S16 viab conf: Cell viability qHTS assay in S16 Pmp22-F2sN cells - Confirmatory screen. shares compounds with PMP22 txn. 7% of 690 active. S16 Schwann cells viability, CellTiter-Glo ATP luminescence, 24 h. Potency, µM (highest dose often 57.5 µM), without a hit: top-dose activity change, negative = viability loss, most hits filed as cytotoxic; note: potency is the fitted concentration of half-maximal effect; % is set by controls: 0 for no effect and ±100 for the full control effect
PMP22 txn conf: Cell-based coincidence reporter assay to measure PMP22 gene transcription in S16 Pmp22-F2sN cells - Confirmatory screen | shares compounds with PMP22 txn | S16 Schwann cells Pmp22-F2sN, dual luciferase, 24 h | Potency, µM (series often up to 57.5 µM), for the others: at the highest dose activity change, negative = inhibition, most hits filed as inhibitors | 22% of 690 active; active = clear falling dose curves in both reporters; inconclusive = both reporters move, but less clearly or upward; inactive = either reporter flat; the % is the FLuc reporter signal; note: potency is the fitted concentration of half-maximal effect
PMP22 prot conf: Cell-based HiBiT reporter assay to measure PMP22 protein expression in S16 Pmp22-HiBiT cells - Confirmatory screen; Potency, µM (titrated, usually from 27.9 µM), without a hit: top-dose activity change, negative = inhibition, hits mostly inhibitors; AID 1508647, 2021; shares compounds with PMP22 txn; S16 Schwann cells Pmp22-HiBiT, luminescence, 48 h; 95 tested, under 10 active
Target sequence (P25094 whole entry, looked up): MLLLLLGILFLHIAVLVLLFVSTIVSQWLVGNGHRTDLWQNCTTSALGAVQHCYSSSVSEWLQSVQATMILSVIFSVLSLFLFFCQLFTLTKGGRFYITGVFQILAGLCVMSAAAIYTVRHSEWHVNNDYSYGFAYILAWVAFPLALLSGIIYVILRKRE
* marks the source's active call; other numbers are inactive results; i = inactive; ? = inconclusive; . = not tested or not shown. Unless noted, calls come from the whole dose curve; as a rule, active = well fitted curve in the direction sought with a large enough effect; inconclusive = small, poorly fitted or top-dose-only effect, or another doubt; inactive = no such curve, though single readings can be large; an effect the other way counts as inactive or inconclusive.

SMILES | p53null 39C tox | SKOV3 invasion | p53null 32C tox | mTORC1 inh | S16 F2sN tox | PMP22 txn | NLuc sat counter | NLuc Km counter | FLuc counter | S16 viab conf | PMP22 txn conf | others
COc1cc(OC)cc(-c2ccc3ncc4ccc(=O)n(-c5ccc(N6CCNCC6)c(C(F)(F)F)c5)c4c3c2)c1 | . | 7.3% | . | . | . | . | . | . | . | . | .
COc1cc2c(cc1OC)C(COc1ccc3c(C)cc(=O)oc3c1)N(C(=O)c1ccc(C)cc1)CC2 (stereo unspecified) | 6.2% | 10.2% | 9.7% | -9.3% | ? | ? | -11.2% | 1.3% | 1.5% | 0.2% | ?
CN(C)CC=CC(=O)Nc1cc2c(Nc3ccc(F)c(Cl)c3)ncnc2cc1O[C@H]1CCOC1 | . | -7.8% | . | . | . | . | . | . | . | . | .
CCCCC(CC)CNC(=O)c1ccc2c(=O)n(Cc3ccc(OC)cc3)c(=O)[nH]c2c1 (stereo unspecified) | 34.3% | i | 0.7% | -24.0% | 2.5% | 12.1µM* | 6.0% | 20.0% | 2.9% | 4.3% | ?
CON(C)C(=O)N1N=C(c2cc(F)ccc2F)S[C@]1(CCCN)c1ccccc1 | . | 3.2% | . | . | . | . | . | . | . | . | .
CCc1nn(CC(=O)N(CC)Cc2ccccc2)c(=O)c2cc3occc3n12 | 7.9% | i | -7.4% | 0.4% | 6.3% | ? | -19.8% | ? | 3.2% | 4.7% | -3.0%
COc1ccc(-n2c(C)nnc2SCc2nc(-c3ccc(OC)c(OC)c3)no2)cc1 | -7.0% | i | -8.1% | 0.1% | -21.9% | ? | ? | ? | -4.6% | -20.4% | -40.6%
CCN1CCOC(=O)C1CC(=O)Nc1cc(Cl)ccc1OC (stereo unspecified) | . | i | . | ? | ? | 18.9µM* | -8.1% | 0.0% | 3.7% | 7.1% | ?
O=C(Cc1ccc(Cl)cc1)Nc1ccc2nn(-c3ccccc3)nc2c1 | -3.1% | 2.8% | -3.5% | -4.8% | 20.0% | ? | . | . | . | . | .
CCCOc1ccc(CN2C(=O)C(=O)c3cccc(C)c32)cc1 | ? | ? | 67.2% | ? | -7.3% | 11.3µM* | ? | ? | -16.3% | ? | ?
CCOC(=O)c1ccc(N2C(=O)c3[nH]nc(-c4ccc(C)cc4)c3C2c2ccc(O)c(OCC)c2)cc1 (stereo unspecified) | 27.8% | 0.3% | 26.9% | 0.6% | -20.2% | 12.7µM* | -11.7% | -13.3% | -2.8% | ? | ? | PMP22 prot conf=-17.1%
CCNC(=O)C1CCCN(c2nnc(C)c3c(C)n(-c4ccc(C)cc4)nc23)C1 (stereo unspecified) | -17.6% | -18.4% | 1.7% | -3.4% | -12.1% | -29.5% | . | . | . | . | .
Clc1cccc(-c2noc3ncnc(NC4CCCCC4)c23)c1 | -11.2% | -0.8% | -2.7% | -13.3% | -18.7% | ? | -12.5% | 2.0% | -11.0% | -16.4% | 8.16µM* | PMP22 prot conf=-6.3%
CC(=O)N1c2c(cc(Br)cc2S(=O)(=O)Nc2ccc(OC(F)(F)F)cc2)CC1C (stereo unspecified) | 27.3% | 14.8% | 25.4% | ? | -24.4% | 16µM* | 21.7µM* | 1.53µM* | -5.3% | 2.8% | -30.0%
O=C(Nc1cccc(Br)c1)c1cc(-c2ccc3c(c2)OCCO3)on1 | ? | -7.2% | ? | -3.3% | 5.3% | -10.8% | . | . | . | . | .
COc1ccc2c(Sc3ccc(C)cc3)c(C(=O)NCCc3ccccc3)[nH]c2c1 | 17.5% | ? | -13.6% | -2.1% | 0.8% | ? | . | . | . | . | .
CCOc1ccc(C2=CC(c3cccc(Br)c3)n3c(nc4ccccc43)N2)cc1Cl (stereo unspecified) | 10.1% | 0.9% | -0.9% | -7.1% | -19.8% | ? | . | . | . | . | .
COc1ccc(CCNC(=O)c2ccc(Cn3c(=O)c4ccccc4n(Cc4cccc(Cl)c4)c3=O)cc2)cc1OC | 20.1% | 118.1% | 14.8% | 12.1% | 6.7% | ? | -15.5% | 3.4% | 0.7% | 3.2% | 2.7%
Cc1cccc(N2CCN(C(=O)c3cccc(-n4c(C)nc5cccnc54)c3)CC2)c1C | -6.2% | 8.4% | 6.9% | -16.2% | 0.0% | 12.7µM* | ? | ? | 4.8% | 10.5% | -4.0%
CCOc1ccc(NC(=O)NC(C)c2c(-n3cccc3)sc3c2CCN(CC)C3)cc1 (stereo unspecified) | -5.1% | i | 0.7% | -9.0% | -19.5% | 14.5µM* | ? | -19.6% | 3.9% | -19.8% | -28.4%
CCC1=Nc2cc(C(=O)NCCc3ccc(OC)c(OC)c3)ccc2Sc2ccccc21 | 35.4% | 73.4% | 10.1% | 0.6% | -0.5% | ? | . | . | . | . | .
